Experimental data published in PubChem BioAssay AID2451 (National Center for Advancing Translational Sciences (NCATS), 2010).
In all, about 290,000 compounds went through this assay and about 2,100 (0.72%) were called active. Entries that show only a call come without a potency. Not shown: some 4% with an inconclusive outcome. Calls follow the shape of the dose curve; as a rule, active = well fitted inhibition curve with a large enough effect; inconclusive = small, poorly fitted or top-dose-only effect, or effect the other way; inactive = flat fitted curve, though single readings scatter. Only a selection was taken, and actives are over-represented in it overall.

Biological target: Fructose-bisphosphate aldolase (Giardia intestinalis (strain ATCC 50803 / WB clone C6)) (UniProt A8B2U2)
Sequence (A8B2U2 whole entry, looked up): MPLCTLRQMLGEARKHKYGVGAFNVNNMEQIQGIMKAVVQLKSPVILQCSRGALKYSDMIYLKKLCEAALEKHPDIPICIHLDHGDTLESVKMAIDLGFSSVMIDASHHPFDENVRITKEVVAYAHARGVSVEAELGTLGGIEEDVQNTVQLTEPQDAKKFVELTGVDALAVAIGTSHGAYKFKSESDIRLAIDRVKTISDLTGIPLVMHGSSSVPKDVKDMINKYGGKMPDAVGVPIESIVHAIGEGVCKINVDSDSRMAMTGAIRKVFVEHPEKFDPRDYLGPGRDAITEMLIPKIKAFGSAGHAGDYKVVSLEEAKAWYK
Assay: qHTS Assay for Inhibitors of Fructose-1,6-bisphosphate Aldolase from Giardia Lamblia; also: nearly all actives have a fitted effect of over 55% in size
Conditions: purified Giardia FBPA; series mostly up to 59.6 µM
From the text: Assay Provider: Osnat Herzberg, University of Maryland
The objective of this project is to obtain compounds that inhibit Giardia lamblia growth. G. lamblia is a human pathogen which afflicts impoverished nations; it is the most common cause of outbreaks of diarrhea in the United States. During the course of our study of potential drug targets in Giardia, we have identified the Class II (Zn2+ functions in electrophilic catalysis) fructose-1,6-bisphosphate aldolase (FBPA) as an excellent candidate for drug targeting. FBPA is a key glycolytic pathway enzyme, essential for G. lamblia survival. The human FBPA belongs to the Class I aldolases, which have a different substrate binding site structure and a radically different catalytic mechanism (employing a lysine-Schiff base intermediate). Therefore, affinity-based or mechanism-based inhibitors of the Giardia FBPA are expected not to interfere with the catalytic function of the human FBPA.
A glyceraldehyde-3-phosphate dehydrogenase/triose phosphate isomerase/NAD/arsenate coupled assay was adapted to the 1536-well HTP format for use in the primary screen. This was done by coupling it to a diaphorase/resazurin/resorufin reaction that can be monitored by fluorescence (excitation, 544 nm; emission, 590 nm). Compounds identified in this screen will be further evaluated by coupling the glycerol-3-phosphate/triose phosphate isomerase/NADH assay to a phenazine methosulfate/tetranitroblue tetrazolium color reaction. False positives due to the dehydrogenases and diaphorase inhibition will be eliminated, and selectivity assay will triage inhibitors of mammalian triose phosphate isomerase and the Class I FBPA. G. lamblia FBPA inhibitors identified by the in vitro analyses will be examined for growth inhibition of Giardia trophozoites, and for cytotoxicity in human cells.
Step,Parameter,Value,Description
1,Enzyme reagent,2 uL,40 nM FBPA
2,Compound,23 nL,3.68 nM-57.5 uM final concentration
3,Time,10 min,RT Incubation
4,Substrate/detection Reagent,2 uL,Substrate + enzyme coupling system + AmpLite Red kit
5,Time,20 min,RT Incubation
6,Detector,525 nm/598 nm (Fluorescence),ViewLux Fluorescence Read (Read 1)
1,Medium-binding black solid-bottom Kalypsys plates. FRD or Kalypsys dispenser, 2 uL of FBPA enzyme. Bottle kept at 4C.
2,Compound Library (10 mM ,1:5 dilution). Pin-transferred for a [final] range of 3.68 nM-57.5 uM.
4,FRD or Kalypsys dispenser, 2 uL of reaction mixture. Bottle kept at 4C and covered in foil to protect from light.
6,ViewLux Protocol 1194; Excitation filter wheel A (525/20 Pol; BODIPY TMR FP), Emission filter wheel B (598/25 S; BODIPY TMR FP S).
Keywords: Fructose-bisphosphate aldolase, FBPA , Giardia lamblia , Giardia, HTS, Inhibitors
Potency is read from the fitted curve at half-maximal effect.

Row | SMILES | Potency | activity, negative = inhibition
1 | CC(=O)N(C1=C(Cl)C(=O)c2ccccc2C1=O)c1ccc(C(=O)O)cc1 | 2.24 µM (active) | 
2 | C=CCOc1ccccc1/C=N/NC(=O)Cc1ccccc1 | inactive | 
3 | CCCCN1C(=O)C(C)=C(C)C1OCCc1ccc(OC)c(OC)c1 (stereo not given) | inactive | 
4 | CN1CCCc2cc(C#N)c(=O)[nH]c21 | 9.98 µM (active) | 
5 | CCOc1ccc(N(C)Cc2cc(=O)oc3ccc(OC)cc23)cc1 | inactive | 
6 | COC(=O)c1cccc(N2C(=O)C3C4C=CC(CC4)C3C2=O)c1 (stereo not given) | inactive | 
7 | O=C(CN1CCN(Cc2ccccc2)CC1)Nc1ccc(F)c(F)c1 | 20 µM (active) | 
8 | COc1ccc(-c2csc(Nc3ccccn3)n2)cc1 | inactive | 
9 | COc1ccc(OC)c(Nc2nc(-c3ccc(O)c(O)c3)cs2)c1 | 8.89 µM (active) | 
10 | COc1ccc(OCc2cc(C(=O)NCC3(C)COC3)no2)c(Cl)c1 | inactive | 
11 | O=[N+]([O-])c1cccc2ncccc12 | inactive | 
12 | Cc1ccccc1OCC(=O)Nc1nnc(S(=O)(=O)N2CCCC2)s1 | inactive | 
13 | CCCOc1ccc(-c2c(C(=O)N/N=C/c3ccco3)nnn2-c2nonc2N)cc1 | inactive | 
14 | CCOC(=O)c1cnc2[nH]c3ccccc3n2c1=O | inactive | 
15 | Cc1ccc(/C=N/NC(=O)c2cc3ccccc3cc2O)o1 | inactive | 
16 | CCc1ccc(S(=O)(=O)N/N=C\c2ccc([N+](=O)[O-])o2)cc1 | inactive | 
17 | COc1ccc(C2=Nn3c(nnc3-c3ccccc3O)SC2)cc1 | inactive | 
18 | COc1ccc(C)cc1N(CC(=O)N1CCCC1)S(=O)(=O)c1ccccc1 | inactive | 
19 | Cc1ccc(/C=N/NC(=O)CNC(=O)COc2ccccc2)o1 | inactive | 
20 | COC(=O)c1c(NC(=O)COc2ccc(Cl)cc2Cl)sc2c1CC(C)(C)NC2(C)C | inactive | 
21 | Cc1c(Cl)cccc1NC(=S)NCC(O)c1ccccc1 (stereo not given) | inactive | 
22 | Oc1ccc2ccccc2c1N=Nc1nccs1 | 12.6 µM (active) | 
23 | Cc1ccc(C(=O)NCC(=O)OCc2nnc(-c3ccccc3)o2)cc1 | inactive | 
24 | COc1ccc(C2=NN(C(=O)c3ccccc3C(=O)O)C(c3ccccc3O)C2)cc1 (stereo not given) | inactive | 

Row | SMILES | Potency | activity, negative = inhibition
25 | CCCCC1(C(=O)OCC)NC(c2ccc(O)cc2)C2C(=O)N(c3ccccc3)C(=O)C21 (stereo not given) | inactive | 
26 | Cc1ccc(NS(=O)(=O)c2ccc(-c3ccc(=O)[nH]n3)o2)c(C)c1 | inactive | 
27 | CCS(=O)(=O)C1=NSC2=NC(=O)/C(=C\c3ccc(OS(=O)(=O)c4ccccc4)cc3)C(=N)N21 | inactive | 
28 | CCOc1cc(C2/C(=C(/O)c3ccc(S(=O)(=O)N4CCCCC4)cc3)C(=O)C(=O)N2CCOC)ccc1O (stereo not given) | inactive | 
29 | COc1ccc(-c2cn[nH]c2-c2ccc(OC)cc2)cc1 | inactive | 
30 | O=[N+]([O-])c1ccc(N(CCO)Cc2ccccc2)c([N+](=O)[O-])c1 | inactive | 
31 | Cc1cc2[nH]ncc2cc1NC(=S)NC(=O)c1ccccc1 | inactive | 
32 | Cc1[nH]c(C)c(S(=O)(=O)N2CCC(C)CC2)c1C(=O)N1CCCC1 | inactive | 
33 | CCN1CCc2c(C#N)c(NCc3ccccc3)nc(NCCO)c2C1 | 5.61 µM (active) | 
34 | Cc1ccccc1N1CCN(CCCN2C(=O)C3CCCCN3C2=O)CC1 (stereo not given) | inactive | 
35 | CCn1c(SCC(=O)N/N=C/c2ccccc2OCC(=O)O)nnc1-c1ccc(C(C)(C)C)cc1 | inactive | 
36 | CC(C)(c1ccccc1)c1ccc(OCCN2CCCC2)cc1 | 22.4 µM (active) | 
37 | O=c1o[nH]c(-c2ccccc2)c1N=Nc1c(F)cccc1Cl | inactive | 
38 | CC(C)c1ccc(N(C(=O)c2ccco2)C(C(=O)NC2CCCC2)c2cccnc2)cc1 (stereo not given) | inactive | 
39 | COCCCNC(=S)NC(=O)c1ccccc1 | inactive | 
40 | Cc1csc(NC(=O)CN2CCCCCC2)n1 | 22.3 µM (active) | 
41 | O=C(CNC(=O)COc1ccccc1)NCCc1ccccn1 | inactive | 
42 | Cn1nccc1/C=N\NC(=O)c1ccc(Cl)cc1 | inactive | 
43 | COc1ccc(-c2csc(Nc3ccc(O)cc3)n2)cc1 | inactive | 
44 | COc1ccc2c3c(c(=O)oc2c1)C1O[C@](CCCCN2C(=O)c4ccccc4C2=O)(Cc2c1ccc1ccccc21)O3 |  | -2.65% [at 12.9 µM] (inactive)
45 | Cc1cc(C)nc(N/N=C/c2c(C)oc3ccccc23)n1 | inactive | 
46 | CSc1n[nH]c(=S)n1N | 19.9 µM (active) | 
47 | CCN(CC)c1ccc([N+](=O)[O-])c2cccnc12 | inactive | 
48 | O=C(Nc1ccc([N+](=O)[O-])cc1)OCCc1ccccn1 | inactive | 

Row | SMILES | Potency | activity, negative = inhibition
49 | C=CCc1c(C)nc2cc(-c3ccccc3)[nH]n2c1=O | inactive | 
50 | Cc1ccc(NC(=S)NCCc2ccc(Cl)cc2)c(C)c1 | inactive | 
51 | Cc1nc2cc(C(F)(F)F)ccc2n1CCNc1nc(-c2cc(Cl)c(N)c(Cl)c2)cs1 | inactive | 
52 | O=c1[nH]c2ccccc2n2c(-c3ccccc3)nnc12 | 0.998 µM (active) | 
53 | O=c1[nH]c(=O)c2nc3ccccc3nc2[nH]1 | inactive | 
54 | O=C1c2ccccc2C(=O)N1CCOc1ccc(F)cc1 | inactive | 
55 | CS(=O)(=O)N1CCc2cc(C(=O)Nc3ccccc3Br)ccc21 | inactive | 
56 | O=C(c1n[nH]c2c1CCC2)N1CCCC(Nc2cccc(F)c2)C1 (stereo not given) | inactive | 
57 | CC(=O)c1nc2ccccc2n1Cc1ccccc1 | inactive | 
58 | CCOC(OCC)c1ccc(/C=C\c2nccc(N)n2)cc1 | inactive | 
59 | COc1ccc(Cl)cc1C(=O)NNC(=O)c1nc2nc(C)cc(C)n2n1 | 17.7 µM (active) | 
60 | O=C(Nc1ccccc1Cl)O/N=C(/c1ccccc1)c1ccccn1 | 15.8 µM (active) | 
61 | O=[N+]([O-])c1ccc2nc(-c3ccccn3)[nH]c2c1 | 7.92 µM (active) | 
62 | Cc1ccc(C)c(N2CCN(S(=O)(=O)c3c(C)[nH]c(C)c3C(=O)N3CCCC3)CC2)c1 | inactive | 
63 | COc1ccc(CCNCc2c(-c3ccccc3)n(C)c3ccccc23)cc1 | inactive | 
64 | CCc1nn(CCCC(=O)NCc2ccc(C)cc2)c(=O)c2cc3occc3n12 | inactive | 
65 | CCOc1cc(-c2cc(-c3ccc(NC(C)=O)cc3)nc(N)c2C#N)ccc1O | inactive | 
66 | CCOC(=O)CSc1nnc(NC(=O)c2cccc(S(=O)(=O)N3CCCCC3)c2)s1 | inactive | 
67 | Cc1noc(C)c1CCC(=O)N1CCCC(CO)(Cc2ccccc2)C1 (stereo not given) | inactive | 
68 | Cc1ccc(-c2nc3ccccc3[nH]c2=O)cc1 | inactive | 
69 | CCNC(=S)N(CCN(CC)CC)Cc1cc2cc3c(cc2[nH]c1=O)OCCO3 | inactive | 
70 | C=C(Br)Cn1c(CCCC)nc2ccccc21 | inactive | 
